High-throughput results as filed in PubChem BioAssay.
Rows were chosen to be rich in hits. Some 4.7% of all compounds tested hit in one or more screens of this group.
GDH-TPI inh – counter-screen for M. tuberculosis FBA inhibitors: GDH-TPI coupled enzymes. GDH-TPI coupled enzyme counterscreen, NADH absorbance. inhibition, % at 4.8 µM. 360,000 compounds, 1.2% hits. AID 588335;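 further: 0% = DMSO wells and 100% = wells lacking the enzyme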
DUSP3 inh – blocks human VHR1 dual specificity phosphatase. P51452. recombinant VHR phosphatase, pNPP absorbance. inhibition, % at 13.3 µM. 290,000 compounds, 0.52% hits; in the data active means inhibition above about 50%
Target sequence (P51452 whole entry, looked up): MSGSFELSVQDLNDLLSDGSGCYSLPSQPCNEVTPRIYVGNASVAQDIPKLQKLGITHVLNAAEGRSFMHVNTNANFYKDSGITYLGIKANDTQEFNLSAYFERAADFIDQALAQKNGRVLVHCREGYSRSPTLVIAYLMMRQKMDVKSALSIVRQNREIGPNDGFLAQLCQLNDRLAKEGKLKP
FBA Mtb inh – Mtb fructose-bisphosphate aldolase inhibition; inhibition, % at 1 µM; 360,000 compounds, 2.3% hits; purified M. tuberculosis FBA, fluorescence read-out; P9WQA3; in the data active means inhibition above about 27%;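 further: 0% = vehicle and 100% = reference inhibitor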
Target sequence (P9WQA3 whole entry, looked up): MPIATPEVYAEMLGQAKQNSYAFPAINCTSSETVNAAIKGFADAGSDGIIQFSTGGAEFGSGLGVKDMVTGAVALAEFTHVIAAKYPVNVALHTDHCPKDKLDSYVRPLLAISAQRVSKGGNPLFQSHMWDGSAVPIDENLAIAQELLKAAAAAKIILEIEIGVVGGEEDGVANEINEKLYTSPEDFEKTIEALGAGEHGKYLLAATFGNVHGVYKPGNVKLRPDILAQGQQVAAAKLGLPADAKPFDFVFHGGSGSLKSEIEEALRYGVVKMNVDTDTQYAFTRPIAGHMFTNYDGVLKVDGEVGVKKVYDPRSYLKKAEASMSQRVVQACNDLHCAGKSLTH
RecA splice inh – inhibitors of M. tuberculosis RecA intein splicing; P9WHJ3; cell-free RecA intein splicing, fluorescence; inhibition, % (no concentration beside the values); 290,000 compounds, 0.75% hits; in the data active means inhibition above about 30%;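 further: 0% = vehicle wells and 100% = reference inhibitor control wells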
3CLpro inhibitor – SARS-CoV 3CLpro protease inhibition; P0C6X7; recombinant SARS-CoV 3CLpro, quenched FRET peptide cleavage; inhibition, % at 6 µM; 290,000 compounds, 0.14% hits; in the data active means inhibition above about 12%
CCHF vOTU inh – blocks the CCHF virus ovarian tumor domain protease; CCHFV vOTU protease, Pep-AMC fluorescence; inhibition, % at 11.5 µM; 370,000 compounds, 0.55% hits; AID 651958; further: 0% = vehicle wells with enzyme and 100% = no enzyme wells
* marks the source's active call; other numbers are inactive results. Unless noted, no stated cut-off is given here; in the data, active means inhibition above about 30%; inactive means the rest.

CCCCN(CCCC)CC(O)c1cc(Cl)cc2c1-c1ccc(Cl)cc1/C2=C/c1ccc(Cl)cc1 (stereo unspecified) was read as CCHF vOTU inh 19.
For COCCNC(=O)c1ccc2c3n(nc2c1)-c1ccc(C)cc1CO3 the results were GDH-TPI inh 27, DUSP3 inh -8, FBA Mtb inh 49*, RecA splice inh -2 and CCHF vOTU inh -20.
`O=C(Nc1ccc(Cl)cc1F)C1CC1` gave GDH-TPI inh 13, DUSP3 inh -7, FBA Mtb inh -1, RecA splice inh 0, 3CLpro inhibitor 4 and CCHF vOTU inh 16.
Screening O=C(NCCc1ccccn1)c1cc(-c2ccccc2Cl)nc2ccccc12 returned GDH-TPI inh 1, DUSP3 inh 42, FBA Mtb inh 2, RecA splice inh -1, 3CLpro inhibitor -3 and CCHF vOTU inh -6.
Screening Cn1c(-c2ccc(Cl)cc2)ccc(C#N)c1=O returned GDH-TPI inh 24, DUSP3 inh 29, FBA Mtb inh 4, RecA splice inh 1, 3CLpro inhibitor 0 and CCHF vOTU inh 2.
Screening Nc1nc(NCc2ccc(Cl)cc2)nc(NCCO)c1[N+](=O)[O-] returned GDH-TPI inh 38*, DUSP3 inh 0, FBA Mtb inh -2, 3CLpro inhibitor 2 and CCHF vOTU inh 13.
`O=C(O)c1ccc2nc(C(F)(F)F)[nH]c2c1` gave GDH-TPI inh -10, DUSP3 inh 0, FBA Mtb inh -3, 3CLpro inhibitor -6 and CCHF vOTU inh -12.
`O=[N+]([O-])c1ccc(Oc2cccc(F)c2)c2ccncc12` gave GDH-TPI inh 16, DUSP3 inh 26, FBA Mtb inh -1, RecA splice inh 73*, 3CLpro inhibitor -3 and CCHF vOTU inh 10.
For Cc1cc(Sc2nnc(N)s2)c2ccccc2n1 the results were GDH-TPI inh 11, DUSP3 inh -9, FBA Mtb inh -21, RecA splice inh 11, 3CLpro inhibitor -2 and CCHF vOTU inh -6.
For CCOc1cc(/C=N\NC(=O)c2c(C)nc3ccccn23)ccc1O the results were GDH-TPI inh 48*, DUSP3 inh 4, FBA Mtb inh -1, RecA splice inh -3, 3CLpro inhibitor 1 and CCHF vOTU inh -2.
For COc1ccc(CCNC(=O)CSc2nc3[nH]ncc3c(=O)[nH]2)cc1OC the results were GDH-TPI inh 5, DUSP3 inh 15, FBA Mtb inh -1, RecA splice inh -6, 3CLpro inhibitor -5 and CCHF vOTU inh -8.
For CC(=O)c1coc2c1cc(O)c1ccccc12 the results were GDH-TPI inh 5, DUSP3 inh 14, FBA Mtb inh 1, RecA splice inh 4, 3CLpro inhibitor 0 and CCHF vOTU inh 0.
Screening CCOC(=O)c1c(-c2ccc(OC)cc2)oc2ccc(OC(=O)N(C)C)cc12 returned GDH-TPI inh 14, DUSP3 inh -4, FBA Mtb inh active, RecA splice inh 2, 3CLpro inhibitor 2 and CCHF vOTU inh -46.
Fc1ccc(-c2ccnc3nc(N4CCOCC4)nn23)cc1 was read as GDH-TPI inh 8, DUSP3 inh 20, FBA Mtb inh 52*, RecA splice inh -11, 3CLpro inhibitor 0 and CCHF vOTU inh -49.
COc1cc(OC)cc(-c2sc3ccc(OC)cc3c2C#CCO)c1 was read as GDH-TPI inh 1, FBA Mtb inh 8 and CCHF vOTU inh 8.
`CCOC(=O)N1CCC(NC(=O)c2ccc3c(c2)N(CC)CCS3)CC1` gave GDH-TPI inh 2, FBA Mtb inh 73*, RecA splice inh 0, 3CLpro inhibitor 3 and CCHF vOTU inh -78.
Screening Cc1ccc(NC(=O)CSCC(=O)Nc2cc(Cl)ccc2N2CCOCC2)cc1 returned GDH-TPI inh 2, FBA Mtb inh -2, RecA splice inh 4 and CCHF vOTU inh 12.
`Cc1c(C(=O)N2CCCCC2C)sc2ncnc(N3CCc4ccccc4C3)c12` (stereo unspecified) gave GDH-TPI inh 11, DUSP3 inh -7, FBA Mtb inh -3, RecA splice inh 11, 3CLpro inhibitor 2 and CCHF vOTU inh 6.
`CC(C)(C)NS(=O)(=O)c1ccc(CCC(=O)Nc2ccc3c(c2)OCCO3)cc1` gave GDH-TPI inh 5, DUSP3 inh 51*, FBA Mtb inh 1, RecA splice inh 0, 3CLpro inhibitor 3 and CCHF vOTU inh 5.
For O=C(NCCN1CCCCC1)Nc1ccc(Cl)cc1 the results were GDH-TPI inh 11, DUSP3 inh 57*, FBA Mtb inh 1, RecA splice inh 2, 3CLpro inhibitor -1 and CCHF vOTU inh -16.
`N#C/C(=C\c1ccc(-c2ccccc2)o1)C(=O)Nn1cnnc1` gave GDH-TPI inh 13, DUSP3 inh 57*, FBA Mtb inh -3, RecA splice inh 1, 3CLpro inhibitor 3 and CCHF vOTU inh 3.
`CCc1cc(CNC(=O)c2ccc(OC)c(OC3CCN(C(C)C)CC3)c2)on1` gave GDH-TPI inh 0, DUSP3 inh 57*, FBA Mtb inh -1, RecA splice inh -2, 3CLpro inhibitor -4 and CCHF vOTU inh -11.
For CC(NC(=O)c1c(N)[nH]c(C(=O)c2ccc(Cl)cc2)c1-c1ccc(Br)cc1)c1cccc2ccccc12 (stereo unspecified) the results were CCHF vOTU inh 6.
For COc1ccc(C(=O)Oc2cc(/C=N/NC(N)=S)ccc2OC)cc1 the results were GDH-TPI inh 12, DUSP3 inh 27, FBA Mtb inh -1, RecA splice inh 3, 3CLpro inhibitor -8 and CCHF vOTU inh -2.
COCCN1C=C(C(=O)OC)C(c2ccc(Cl)cc2)C(C(=O)OC)=C1 was read as GDH-TPI inh 9, DUSP3 inh 1, FBA Mtb inh active, RecA splice inh -50, 3CLpro inhibitor 3 and CCHF vOTU inh -268.
For N=c1c(C(=O)NCC2CCCO2)cc2c(=O)n3ccccc3nc2n1Cc1ccc(Cl)cc1 (stereo unspecified) the results were GDH-TPI inh 0, DUSP3 inh -1, FBA Mtb inh active, RecA splice inh inactive, 3CLpro inhibitor 1 and CCHF vOTU inh -194.
`CCOC(=O)/C(C#N)=C/c1c(N2CCN(CC)CC2)nc2c(C)cccn2c1=O` gave GDH-TPI inh 10, DUSP3 inh 2, FBA Mtb inh 3, RecA splice inh -28, 3CLpro inhibitor -1 and CCHF vOTU inh 8.
`CC(=O)c1c(C)[nH]c(C(=O)CN2C(=O)NC(C)(CCC(C)C)C2=O)c1C` (stereo unspecified) gave GDH-TPI inh 3, DUSP3 inh 33, FBA Mtb inh 1, 3CLpro inhibitor 2 and CCHF vOTU inh 10.
Screening OCc1cc(C(O)CNCCCCCCOCCCCc2ccccc2)ccc1O (stereo unspecified) returned GDH-TPI inh 3, DUSP3 inh 12, FBA Mtb inh 28*, RecA splice inh 1, 3CLpro inhibitor -3 and CCHF vOTU inh -9.
Screening O=C(/C=C/c1cccs1)Nc1cccc(NC(=O)/C=C/c2cccs2)n1 returned GDH-TPI inh 57*, DUSP3 inh 10, FBA Mtb inh 0, RecA splice inh 8, 3CLpro inhibitor 3 and CCHF vOTU inh 5.
Screening Cc1cccc(Oc2ccc(S(=O)(=O)N3CCCCC3)cc2N)c1 returned GDH-TPI inh -4, DUSP3 inh 18, FBA Mtb inh -7, RecA splice inh 10, 3CLpro inhibitor 3 and CCHF vOTU inh 10.
Screening COc1ccc2cc3cc(C(=O)N(C)C4CCCCC4)oc3nc2c1 returned GDH-TPI inh 39*, DUSP3 inh 6, FBA Mtb inh 24, RecA splice inh 0 and 3CLpro inhibitor 0.
